Compound activity: PubChem, several laboratories
S1P4 antagonist: S1P4 receptor antagonists, primary screen, cell-based. inhibition, % at 4.98 µM. S1P4-expressing cells, antagonist mode, reporter read-out. AID 1510, 2009. hit rate 0.26% among 220,000. Sphingosine 1-phosphate receptor 4 (Homo sapiens), O95977; in the data active = inhibition above about 29%;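 also: 0% = wells stimulated with agonist and 100% = vehicle wells without agonist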
PERK inh: block of dimerizer-induced PERK translation repression, primary screen, PERK inhibitor project, CHO PERK-DD cells, SEAP luminescence, HTS; CHO PERK-DD fusion, SEAP luminescence translation reporter; inhibition, % at 5.6 µM; Eukaryotic translation initiation factor 2-alpha kinase 3 (Homo sapiens), Q9NZJ5; hit rate 0.17% among 220,000;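 active = inhibition above the mean inhibition of all tested compounds plus 3 SD, set separately per screening campaign, cut at about 2.9% in these data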;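 also: PERK kinase domain activated by AP20187 dimerizer at 100 nM; 0% = DMSO with dimerizer and 100% = rapamycin at 8.4 µM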
Target sequence (Q9NZJ5 whole entry, looked up, the tested form may be a part): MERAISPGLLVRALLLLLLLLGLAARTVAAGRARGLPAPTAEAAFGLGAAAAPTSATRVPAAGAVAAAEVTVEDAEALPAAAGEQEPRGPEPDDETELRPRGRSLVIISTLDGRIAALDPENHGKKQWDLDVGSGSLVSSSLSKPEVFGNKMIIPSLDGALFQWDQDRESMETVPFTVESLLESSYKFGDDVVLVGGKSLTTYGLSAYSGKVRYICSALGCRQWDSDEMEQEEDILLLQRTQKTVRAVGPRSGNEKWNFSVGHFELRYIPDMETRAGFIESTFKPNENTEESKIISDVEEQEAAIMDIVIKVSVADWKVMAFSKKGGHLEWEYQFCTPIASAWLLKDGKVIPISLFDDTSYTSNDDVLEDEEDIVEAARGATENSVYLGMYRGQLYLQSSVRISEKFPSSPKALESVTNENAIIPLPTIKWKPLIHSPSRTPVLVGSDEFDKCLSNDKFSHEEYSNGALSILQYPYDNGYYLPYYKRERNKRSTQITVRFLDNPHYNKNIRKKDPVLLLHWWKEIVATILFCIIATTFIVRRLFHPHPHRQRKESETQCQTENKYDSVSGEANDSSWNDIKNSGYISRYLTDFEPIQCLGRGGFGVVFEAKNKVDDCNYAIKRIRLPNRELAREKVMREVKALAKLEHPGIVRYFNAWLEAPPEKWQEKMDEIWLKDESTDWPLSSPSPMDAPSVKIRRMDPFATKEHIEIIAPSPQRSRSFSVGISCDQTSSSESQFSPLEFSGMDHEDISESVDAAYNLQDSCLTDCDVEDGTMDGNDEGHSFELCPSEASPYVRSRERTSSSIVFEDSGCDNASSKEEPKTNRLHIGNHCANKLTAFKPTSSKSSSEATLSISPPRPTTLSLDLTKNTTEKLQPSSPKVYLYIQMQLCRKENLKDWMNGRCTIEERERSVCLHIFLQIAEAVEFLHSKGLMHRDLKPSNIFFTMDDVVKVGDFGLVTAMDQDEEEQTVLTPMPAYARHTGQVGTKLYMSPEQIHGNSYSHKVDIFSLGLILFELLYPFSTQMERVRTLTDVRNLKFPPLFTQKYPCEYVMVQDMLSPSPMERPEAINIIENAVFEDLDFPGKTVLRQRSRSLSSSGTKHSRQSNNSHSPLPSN
S1P4 agonist: S1P4 receptor agonists, primary screen, cell-based | S1P4-expressing cell line, agonist reporter assay | AID 1509, 2009 | Sphingosine 1-phosphate receptor 4 (Homo sapiens), O95977 | activation, % at 4.98 µM | hit rate 0.35% among 220,000; in the data active = activation above about 11%;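 also: 0% = DMSO vehicle and 100% = reference agonist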
S1P3 antagonist: S1P3 receptor antagonists, primary screen, cell-based | CHO S1P3 NFAT-BLA reporter, FRET fluorescence, antagonist mode | inhibition, % at 4.98 µM | hit rate 0.27% among 170,000;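 active = inhibition above the plate cutoff, the mean inhibition of test wells on that plate plus 3 SD, cut at about 28% in these data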;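 also: cells challenged with S1P at its EC80 of 0.8 µM; blue over green emission ratio from cleaved BLA substrate after 4 h stimulation; 0% = S1P-stimulated wells and 100% = unstimulated DMSO-only wells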
m-calpain inh: inhibitors of pig calpain II, primary screen, biochemical, fluorogenic peptide substrate, 1536-well. purified calpain II, 30 min. inhibition, % at 16 µM. hit rate 0.37% among 220,000;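 active = inhibition above about 50%, limit read from the data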
The depositor's hits bear a star; i = inactive; nt = no result shown. Hits are enriched below; roughly 1.3% of the tested compounds scored in any of these assays.

SMILES	S1P4 antagonist	PERK inh	S1P4 agonist	S1P3 antagonist	m-calpain inh
COCCNC(=S)Nc1ccc(Cl)c(Cl)c1	5	2	-1	12	-24
Cc1ccc(N(CCCCN2C(=O)c3ccccc3C2=O)C(=O)c2ccc(Cl)s2)cc1	-7	1	0	-14	50*
Clc1ccc(N2CCN(c3ncnc4c3oc3ccccc34)CC2)cc1	nt	nt	nt	14	nt
COc1ccccc1C(=O)Nc1ccc(C(=O)c2ccccc2)cc1	-1	1	3	1	67*
O=C(NCCC1=CCCCC1)C(=O)NCc1ccncc1	-5	0	0	-1	-21
CC(C)(C)C1CCc2onc(C(=O)NCc3ccc(F)cc3)c2C1 (stereo not drawn)	4	-1	1	64*	52*
COc1ccc(CNC(=O)C/C(C)=N/NC(=O)c2cnccn2)cc1	6	1	0	6	-12
CCOC(=O)c1ccccc1NC(=O)Nc1ccc(OC)c(OC)c1	-16	0	2	-2	-13
CCCNC(=O)c1nnsc1S(=O)c1ccc(Cl)cc1 (stereo not drawn)	77*	0	-1	-4	0
CCC1CC(C)(C(=O)Nc2ccc(S(N)(=O)=O)cc2)OC1=O (stereo not drawn)	-5	2.9*	2	-50	-48
COc1ccc(Cn2nc(-c3ccccc3)c(N3CCCCC3)cc2=O)cc1	-4	-1	1	-1	72*
CCCCOc1ccc(S(=O)(=O)Nc2cc(OC)ccc2OC)cc1	-4	0	-2	55*	24
CC(Nc1cc(N2CCCC2)ccc1[N+](=O)[O-])c1ccccc1 (stereo not drawn)	-26	2.9*	2	nt	7
CCOc1ccc(NC(=O)Nc2cccc(C(=O)O)c2)cc1	-9	1	0	7	-20
c1ccc2c(C3=NNC(=NC4CCCCC4)SC3)c[nH]c2c1	16	-1	-1	-4	75*
O=C(c1cc2cc([N+](=O)[O-])ccc2s1)N1CCCCC1	0	2	-1	-2	55*
Cc1nc(NCCOc2ccccc2)sc1C(=O)Nc1ccccc1	4	0	0	9	11
COc1cc(/C=N/n2cnnc2)ccc1OS(=O)(=O)c1ccccc1[N+](=O)[O-]	-12	0	0	-24	59*
CC(C)C[C@H](NC(=O)c1nc[nH]c1C(=O)NCc1ccccc1)C(=O)OC(C)(C)C	11	1	1	-26	60*
CC(=O)c1cc(Cl)ccc1OC(=O)c1ccco1	-4	1	1	0	-3
Cc1c(/C=N/NC(=O)c2cccs2)c2ccccc2n1Cc1ccccc1Cl	-19	1	1	7	-131
CCCCCCCCCCCCCCCCn1cc[n+](CC(C)=O)c1	-8	1	-1	-1	54*
COc1cccc(N2C(=O)C(CC(=O)Nc3ccccc3)N(C3CCCCC3)C2=O)c1 (stereo not drawn)	-14	-1	0	nt	24
O=C(NNc1ccccc1F)c1ccccc1	16	5.0*	0	7	-15
O=C(Cn1cc2c(n1)CCCC2)NCC1CCCO1 (stereo not drawn)	-13	3.2*	0	9	-1
SMILES	S1P4 antagonist	PERK inh	S1P4 agonist	S1P3 antagonist	m-calpain inh
COc1ccc2c(c1OC)C(=O)OC2Nc1ccccn1 (stereo not drawn)	-3	0	-1	-52	-24
Cc1nc(C(C)N(C)Cc2nc(-c3ccc4c(c3)OCO4)no2)c(C)s1 (stereo not drawn)	2	3.0*	2	3	15
O=c1[nH]c(=S)[nH]c2sccc12	-5	1	2	0	13
Cc1cccc(NC(=O)CSc2nnc(NC(=O)c3ccco3)s2)c1	-13	1	1	-10	-41
Cc1cc(C)c(NC(=O)NC(=O)C(Cl)(Cl)Cl)c(C)c1	-6	3.5*	1	-4	14
Cc1cc(Nc2cccc(Cl)c2)n2ncnc2n1	0	1	2	-6	-16
CCOC(=O)c1ccccc1NC(=O)Cn1c(-c2nonc2N)nc2ccccc21	-11	-1	0	56*	-69
Cc1c([N+](=O)[O-])c([N+](=O)[O-])nn1CC(=O)N1CCOCC1	-4	-1	-1	-6	-19
O=C(Cc1cccc2ccccc12)NCCOc1ccccc1F	-6	1	0	3	-16
Cc1ccc(N=Nc2c(O)c3ccccc3[nH]c2=O)c(S(=O)(=O)N(C)C)c1	11	3.3*	0	12	24
CCC(C)C(NC(=O)c1ccc(Cl)cc1)C(=O)Nc1cccnc1 (stereo not drawn)	-24	0	1	-12	102*
Cn1ccnc1SCCNC(=O)CCc1nnc(CCc2ccccc2)o1	13	0	1	2	-16
CCn1c(O)c(N=NC(=O)C(O)c2ccccc2)c2ccccc21 (stereo not drawn)	-4	-2	2	-25	-6
Nc1ccccc1-c1nc2ccccc2s1	-6	1	5	-39	i
c1ccc(Oc2ccc(-c3ccnc4ncnn34)cc2)cc1	-4	2	1	-13	68*
O=C(Nc1ccc(F)cc1F)N1CCN(CCc2ccccc2)CC1	-10	1	0	12	-16
COc1ccccc1NC(=O)COc1ccc(/C=N/NC(=O)CSCc2ccc(Cl)cc2)cc1	-12	3.3*	1	nt	-72
CCOC(=O)[C@H]1O[C@@H]1C(=O)N[C@@H](CC(C)C)C(=O)NCCC(C)C	-8	2	0	-4	97*
O=C(NCc1cccnc1)c1ccc(S(=O)(=O)N2CCCCCC2)cc1	1	1	0	-7	3
Cn1c(=O)c2[nH]c(COc3ccc(C(C)(C)C)cc3)nc2n(C)c1=O	0	0	1	-4	24
O=C(Cn1c(=O)oc2cccnc21)Nc1ccccc1Oc1ccc(Cl)cc1Cl	0	2	1	5	-5
O=C(CN1C(=O)CSC1=O)Nc1ccccc1N1CCOCC1	-100	3.1*	1	10	3
O=C(CN1CC(=O)Oc2ccccc21)OCC(=O)c1ccccc1	8	2.9*	-1	23	-46
CC1(C)OC(=O)C(=CNCC(O)c2ccccc2)C(=O)O1 (stereo not drawn)	0	0	0	-4	1
